Experimental data: PubChem BioAssay (NCI)
Compounds without any hit were thinned out: in the full panel of roughly 83,000, 20% have a hit.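 Treatment: one concentration, 48 hours, 96-well format. Scoring: percent growth, with anything below 10 considered active.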 Activity calls are given as the source filed them.

Tests used:
Experiment in all cases: NCI-60 one-dose screen, 48 h (100 = growth as untreated, 0 = no growth, -100 = all killed)
Settings in all cases: 10 µM unless noted
HCT-15 colon = tested on: HCT-15 colon
HT29 colon = tested on: HT29 colon
SNB-75 CNS = tested on: SNB-75 CNS
SNB-19 CNS = tested on: SNB-19 CNS
U251 CNS = tested on: U251 CNS
PC-3 prostate = tested on: PC-3 prostate
UACC-62 melanoma = tested on: UACC-62 melanoma
LOX IMVI melanoma = tested on: LOX IMVI melanoma
SK-MEL-28 melanoma = tested on: SK-MEL-28 melanoma

Measured: growth

CCOc1cc2ncc(C#N)c(Nc3ccc(OCc4cccc(F)c4)c(Cl)c3)c2cc1NC(=O)CC1CCSS1 (stereo unspecified)
inactive: HCT-15 colon 66.4% | HT29 colon 17.6% | SNB-75 CNS 102% | SNB-19 CNS 81.5% | U251 CNS 55.9% | UACC-62 melanoma 71.6% | SK-MEL-28 melanoma 34.9%
active: PC-3 prostate -42.7% | LOX IMVI melanoma -35.3%

O=C1c2cc3c(cc2-c2c1c1ccc(F)cc1c(=O)n2C[C@H](O)[C@@H](O)[C@H](O)CO)OCO3
active: HCT-15 colon 5.37% | HT29 colon -2.72% | SNB-75 CNS -38.4% | SNB-19 CNS 4.38% | U251 CNS -19.1% | PC-3 prostate 7.25% | UACC-62 melanoma -55.5% | LOX IMVI melanoma -30.4% | SK-MEL-28 melanoma -37.6%

C=C(C)C1CC(O)C2(C)CCCC3C2C1CC(C)C3(C)CC/C(C)=C/C(O)C1CCC(=O)c2c(OC)cc(OC)cc21 (stereo unspecified)
inactive: HCT-15 colon 30.7% | HT29 colon 46.6% | SNB-75 CNS 38.3% | SNB-19 CNS 56.5% | U251 CNS 35.9% | PC-3 prostate 20.9% | UACC-62 melanoma 36.5% | LOX IMVI melanoma 22.5% | SK-MEL-28 melanoma 49.6%

O=c1ccccc(-c2ccc(-c3ccco3)cc2)c1O
inactive: HCT-15 colon 29% | HT29 colon 24.9% | SNB-75 CNS 38.8% | SNB-19 CNS 19.3% | PC-3 prostate 32% | SK-MEL-28 melanoma 30.7%
active: U251 CNS 8.2% | UACC-62 melanoma -42.3% | LOX IMVI melanoma 8.59%

Clc1ccc2nc3nc4ccc[nH]c4cc3c2c1
inactive: HCT-15 colon 69.3% | HT29 colon 83.8% | SNB-75 CNS 88.8% | SNB-19 CNS 89% | U251 CNS 82.8% | PC-3 prostate 75.1% | UACC-62 melanoma 80.4% | LOX IMVI melanoma 91.9% | SK-MEL-28 melanoma 111%

CN(C)c1ccc(NC(=O)c2ccc(/C=C/C(=O)c3ncc[nH]3)cc2)cc1
inactive: HCT-15 colon 16.2% | HT29 colon 11.6% | SNB-75 CNS 68.7% | SNB-19 CNS 28.3% | U251 CNS 11.8% | PC-3 prostate 68.1% | UACC-62 melanoma 70.5% | LOX IMVI melanoma 14.7% | SK-MEL-28 melanoma 95.3%

O=C1Nc2c(ccc(Cl)c2Cl)/C1=C\c1ccc(C(F)(F)F)cc1
inactive: HCT-15 colon 81.9% | HT29 colon 74.4% | SNB-75 CNS 73.4% | SNB-19 CNS 81.6% | U251 CNS 74.2% | PC-3 prostate 62.5% | UACC-62 melanoma 61.9% | LOX IMVI melanoma 67% | SK-MEL-28 melanoma 97.4%

O=C1C=C(OCC=C(Cl)Cl)C(=O)c2ccccc21
inactive: HCT-15 colon 64.2% | HT29 colon 82.4% | SNB-75 CNS 50.6% | SNB-19 CNS 98.7% | U251 CNS 75.7% | PC-3 prostate 80.9% | UACC-62 melanoma 87% | LOX IMVI melanoma 28.8% | SK-MEL-28 melanoma 104%

CN1CCN(Cc2ccc(NC(=O)c3cncc(C#Cc4cncn5ccnc45)c3)cc2C(F)(F)F)CC1
inactive: HCT-15 colon 46.1% | HT29 colon 19.2% | SNB-75 CNS 123% | SNB-19 CNS 92.4% | U251 CNS 76.9% | PC-3 prostate 90.3% | UACC-62 melanoma 18.7% | SK-MEL-28 melanoma 30.3%
active: LOX IMVI melanoma 4.74%

COc1cc2c(cc1-c1c(C)noc1C)ncc1nc(-c3ccccn3)n([C@H](C)COC(F)F)c12
inactive: HCT-15 colon 23.2% | HT29 colon 24.2% | SNB-75 CNS 34% | SNB-19 CNS 60.2% | U251 CNS 48.8% | PC-3 prostate 34% | UACC-62 melanoma 23.9% | LOX IMVI melanoma 20.9% | SK-MEL-28 melanoma 67.3%

CNC(=O)c1cc(Oc2ccc(NC(=O)Nc3ccc(Cl)c(OC(F)(F)F)c3)c(F)c2)ccn1
inactive: HCT-15 colon 28.8% | HT29 colon 14% | SNB-75 CNS 83% | SNB-19 CNS 30.3% | U251 CNS 32.3% | PC-3 prostate 22.1% | LOX IMVI melanoma 17.2% | SK-MEL-28 melanoma 13.7%
active: UACC-62 melanoma 5.13%

CCc1nc(N)nc(N)c1C#CC(C)c1ccc(-c2ccncc2)cc1Cl (stereo unspecified)
active: HT29 colon 4.74% | SNB-75 CNS -9.88%
inactive: HCT-15 colon 13.3% | SNB-19 CNS 20.9% | U251 CNS 13.8% | PC-3 prostate 21.6% | UACC-62 melanoma 13.2% | LOX IMVI melanoma 13.9% | SK-MEL-28 melanoma 40.4%

CCOC(=O)c1cc(C(=O)c2ccc(O)c(O)c2)n2ccc(-c3ccn4c(C(=O)c5ccc(O)c(O)c5)cc(C(=O)OCC)c4c3)cc12
inactive: HCT-15 colon 88% | HT29 colon 96% | SNB-75 CNS 87.3% | SNB-19 CNS 93.9% | U251 CNS 97% | PC-3 prostate 89.1% | UACC-62 melanoma 97.9% | LOX IMVI melanoma 89% | SK-MEL-28 melanoma 113%

O=c1cc(/C(=C2/C=CC=N2)c2ccc[nH]2)c2cc(Cl)ccc2o1
inactive: HCT-15 colon 35.1% | HT29 colon 47.9% | SNB-75 CNS 24.6% | SNB-19 CNS 25.7% | U251 CNS 14.4% | PC-3 prostate 38.9% | UACC-62 melanoma 42.9% | LOX IMVI melanoma 34.3% | SK-MEL-28 melanoma 61.8%
